Measurements: PubChem BioAssay (EPA / NIEHS)
Values joined by “and” are separate entries in the source; they are usually repeats but may differ in a detail not shown here. Equal entries are not always repeated. Records with an inconclusive call do not appear. Where a structure was tested more than once in an assay, its records may differ in their call. Active and inactive are the calls of the source. Rule for the calls, unless noted: active = hit-call score of the fitted dose curve at least 0.9, where 1 is the maximum; inconclusive = response in the unintended direction; inactive = score below 0.9.

How the values were obtained:
[1] = target: Bile acid receptor (Homo sapiens) (UniProt Q96RI1); assay: ATG_FXR_TRANS: Attagene TRANS-FACTORIAL HepG2 Assay for Farnesoid X Receptor (FXR) (AID 2282979); details: HepG2 Attagene TRANS FXR-GAL4 reporter transcription;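 note: hits raise reporter mRNA above DMSO so AC50 marks FXR activation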
How it was run: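 Transient transfection of HepG2 with multiplexed GAL4-UAS reporter units; exogenous FXR-GAL4 chimera. Dose 24 h → TriZol RNA → oligo(dT) RT → PCR, 6-FAM primer extension, HpaI cut → CE. Gain vs DMSO.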

[2] = target: Hepatocyte nuclear factor 4-alpha (Homo sapiens) (UniProt P41235); assay: ATG_HNF4a_TRANS: Attagene TRANS-FACTORIAL HepG2 Assay for human Hepatocyte Nuclear Factor 4 alpha (HNF4a) (AID 2282982); details: HepG2 HNF4a transactivation reporter, mRNA readout
How it was run: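 Readout is fluorescent reporter-transcript fragments resolved by capillary electrophoresis after RT-PCR from HepG2 cells dosed for 24 h. Cells carried transfected GAL4-UAS reporter constructs measuring exogenous NR-GAL4 chimera activity; DMSO served as baseline.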

[3] = target: Nuclear receptor subfamily 4 group A member 2 (Homo sapiens) (UniProt P43354); assay: ATG_NURR1_TRANS: Attagene TRANS-FACTORIAL HepG2 Assay for human Nuclear Receptor Related Protein 1 (NURR1) (AID 2282985); details: HepG2 Attagene TRANS reporter, mRNA readout
How it was run: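 Transient transfection of HepG2, human liver cells, with multiple GAL4-UAS reporter transcription units. Cells dosed 24 h, RNA isolated, reverse-transcribed, PCR-amplified, FAM-labelled, HpaI-digested, sized by capillary electrophoresis. DMSO served as negative control.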

[4] = target: Transcriptional activator Myb (Homo sapiens) (UniProt P10242); assay: ATG_Myb_CIS: Attagene CIS-FACTORIAL HepG2 Assay for human Myeloblastosis (Myb) Proto-Oncogene Transcription Factor (AID 2282986; active = hit-call score of the fitted dose curve at least 0.9, where 1 is the maximum; inactive = score below 0.9); details: HepG2 Attagene CIS-FACTORIAL Myb reporter transcription; actives raise or lower the signal
How it was run: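 HepG2, transient MRTU transfection (cis-element promoters, endogenous TF activity), 24 h compound exposure. Readout: reporter mRNA via RT-PCR, 6-FAM labeling, HpaI digest, capillary electrophoresis. Gain/loss fit vs DMSO.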

[5] = target: Nuclear respiratory factor 1 (Homo sapiens) (UniProt Q16656); assay: ATG_NRF1_CIS: Attagene CIS-FACTORIAL HepG2 Assay for human Nuclear Respiratory Factor 1 (NRF1) Orphan Gene (AID 2282987; active = hit-call score of the fitted dose curve at least 0.9, where 1 is the maximum; inactive = score below 0.9); details: HepG2 NRF1 cis-element reporter, Attagene multiplex; actives raise or lower the signal
How it was run: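 Endogenous NRF1-driven reporter transcription measured in transiently transfected human HepG2 liver cells. Readout: reporter mRNA by RT-PCR and capillary electrophoresis with fluorescence detection, 24 h post-dosing. Gain or loss of signal fitted relative to DMSO baseline.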

[6] = target: Oxysterols receptor LXR-alpha (Homo sapiens) (UniProt Q13133); assay: ATG_LXRa_TRANS: Attagene TRANS-FACTORIAL HepG2 Assay for human Liver X Receptor alpha (LXRa) (AID 2282980); details: HepG2 Attagene TRANS reporter, LXRa transactivation
How it was run: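 Transfect HepG2 with GAL4-UAS multiplex reporter constructs (TRANS format, chimeric receptor-GAL4); treat 24 h; extract RNA, reverse-transcribe, PCR-amplify, FAM-label, HpaI-digest; resolve fragments by capillary electrophoresis. Upward response vs DMSO.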

[7] = target: Oxysterols receptor LXR-beta (Homo sapiens) (UniProt P55055); assay: ATG_LXRb_TRANS: Attagene TRANS-FACTORIAL HepG2 Assay for human Liver X Receptor beta (LXRb) (AID 2282981); details: HepG2 Attagene TRANS GAL4-LXRb reporter, mRNA
How it was run: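 Transient transfection HepG2 (multiplexed RTUs, GAL4-UAS); NR-Gal4 chimera; 24 h exposure; RNA → RT-PCR → 6-FAM primer extension → HpaI → CE; increase vs DMSO.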

[8] = ATG_M_06_TRANS: Attagene TRANS-FACTORIAL HepG2 Assay for M06 Transcription Factor (Internal Marker) (AID 2282983); details: HepG2 Attagene TRANS M06 internal marker reporter
How it was run: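 Transfect HepG2 with MRTUs → dose compounds 24 h → isolate RNA, oligo(dT) RT → PCR with reporter primers → 6-FAM primer extension → HpaI digest → CE fragment analysis. Positive direction vs DMSO.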

[9] = ATG_M_32_TRANS: Attagene TRANS-FACTORIAL HepG2 Assay for M32 Transcription Factor (Internal Marker) (AID 2282984); details: HepG2 Attagene TRANS M32 internal marker reporter;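 note: transcript level of a background control reporter unit measured by RT-PCR and capillary electrophoresis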
How it was run: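 Measures reporter mRNA induction in human HepG2 liver cells after 24 h chemical treatment. Transcripts from transiently transfected GAL4-UAS reporter units are amplified, fluorescently labelled and sized by capillary electrophoresis; gain of signal relative to DMSO.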

[10] = target: Glucocorticoid receptor (Homo sapiens) (UniProt P04150); assay: ATG_GR_TRANS: Attagene TRANS-FACTORIAL HepG2 Assay for human Glucocorticoid Receptor (GR) (AID 2282978); details: HepG2 Attagene TRANS GR reporter, mRNA transcription;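 note: activators score as hits since higher reporter transcript over DMSO is fitted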
How it was run: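 Transient MRTU transfection of HepG2 (GAL4-UAS reporters, exogenous NR-GAL4 chimeras), 24 h dosing. Readout: reporter transcript via RT-PCR + capillary electrophoresis fluorescence. Positive direction vs DMSO baseline.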

Measured: AC50

Hepatocyte nuclear factor 4-alpha (Homo sapiens), sequence (P41235 whole entry, looked up, the tested form may be a part): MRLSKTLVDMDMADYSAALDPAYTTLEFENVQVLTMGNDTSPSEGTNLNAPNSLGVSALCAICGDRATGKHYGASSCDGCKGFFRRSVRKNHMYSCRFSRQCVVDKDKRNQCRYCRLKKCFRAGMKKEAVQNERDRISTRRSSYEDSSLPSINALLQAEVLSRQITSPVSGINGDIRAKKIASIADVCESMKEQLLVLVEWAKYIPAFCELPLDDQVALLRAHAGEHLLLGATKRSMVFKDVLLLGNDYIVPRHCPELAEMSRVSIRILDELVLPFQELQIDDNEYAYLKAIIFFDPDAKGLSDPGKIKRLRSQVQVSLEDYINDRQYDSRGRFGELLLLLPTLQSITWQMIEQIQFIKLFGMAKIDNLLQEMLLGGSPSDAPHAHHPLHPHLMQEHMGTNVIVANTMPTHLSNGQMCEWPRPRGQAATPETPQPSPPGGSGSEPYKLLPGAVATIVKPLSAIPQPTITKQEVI
Transcriptional activator Myb (Homo sapiens), sequence (P10242 whole entry, looked up): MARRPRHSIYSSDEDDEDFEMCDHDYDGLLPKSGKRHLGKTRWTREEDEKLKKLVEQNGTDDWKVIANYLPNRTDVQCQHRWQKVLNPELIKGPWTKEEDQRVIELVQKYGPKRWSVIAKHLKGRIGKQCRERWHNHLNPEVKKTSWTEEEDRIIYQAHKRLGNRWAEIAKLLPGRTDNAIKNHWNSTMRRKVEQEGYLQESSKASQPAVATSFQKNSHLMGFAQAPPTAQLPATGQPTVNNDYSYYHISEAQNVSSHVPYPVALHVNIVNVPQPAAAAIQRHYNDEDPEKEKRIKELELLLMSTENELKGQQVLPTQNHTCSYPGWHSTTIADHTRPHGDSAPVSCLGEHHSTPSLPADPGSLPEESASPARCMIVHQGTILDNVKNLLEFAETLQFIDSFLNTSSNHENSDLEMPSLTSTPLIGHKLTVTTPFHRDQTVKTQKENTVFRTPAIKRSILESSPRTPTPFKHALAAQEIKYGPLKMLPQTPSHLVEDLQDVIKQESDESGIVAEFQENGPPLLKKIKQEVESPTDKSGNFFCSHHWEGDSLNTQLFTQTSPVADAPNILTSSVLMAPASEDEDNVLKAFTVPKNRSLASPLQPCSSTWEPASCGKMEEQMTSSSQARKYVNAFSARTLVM
Nuclear respiratory factor 1 (Homo sapiens), sequence (Q16656 whole entry, looked up): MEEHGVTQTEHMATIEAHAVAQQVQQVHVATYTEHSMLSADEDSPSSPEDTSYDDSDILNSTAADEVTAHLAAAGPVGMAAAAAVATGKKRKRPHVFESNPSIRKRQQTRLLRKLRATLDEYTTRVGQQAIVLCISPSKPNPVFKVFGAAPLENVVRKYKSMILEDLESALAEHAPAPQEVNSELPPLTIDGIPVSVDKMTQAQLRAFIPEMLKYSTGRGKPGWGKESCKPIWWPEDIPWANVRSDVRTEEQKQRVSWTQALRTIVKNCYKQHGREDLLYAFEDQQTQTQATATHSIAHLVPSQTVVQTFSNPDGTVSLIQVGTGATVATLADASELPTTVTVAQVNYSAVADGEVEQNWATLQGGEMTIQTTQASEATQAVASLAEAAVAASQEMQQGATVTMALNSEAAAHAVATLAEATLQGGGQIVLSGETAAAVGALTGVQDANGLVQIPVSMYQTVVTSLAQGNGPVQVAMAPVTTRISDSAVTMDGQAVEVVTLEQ
Bile acid receptor (Homo sapiens), sequence (Q96RI1 whole entry, looked up, the tested form may be a part): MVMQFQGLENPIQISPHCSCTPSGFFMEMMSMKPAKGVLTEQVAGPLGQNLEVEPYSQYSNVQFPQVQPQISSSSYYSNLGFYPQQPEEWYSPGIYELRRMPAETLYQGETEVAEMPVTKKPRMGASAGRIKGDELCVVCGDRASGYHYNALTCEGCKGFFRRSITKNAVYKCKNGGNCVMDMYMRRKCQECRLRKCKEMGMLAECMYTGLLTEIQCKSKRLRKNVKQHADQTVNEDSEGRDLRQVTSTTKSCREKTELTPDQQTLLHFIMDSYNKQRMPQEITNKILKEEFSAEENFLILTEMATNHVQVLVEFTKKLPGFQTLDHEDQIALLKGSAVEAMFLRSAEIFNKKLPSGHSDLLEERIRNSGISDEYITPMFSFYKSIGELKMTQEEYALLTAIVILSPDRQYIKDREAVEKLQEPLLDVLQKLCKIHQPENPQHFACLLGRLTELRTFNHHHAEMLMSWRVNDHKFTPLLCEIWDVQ
Nuclear receptor subfamily 4 group A member 2 (Homo sapiens), sequence (P43354 whole entry, looked up, the tested form may be a part): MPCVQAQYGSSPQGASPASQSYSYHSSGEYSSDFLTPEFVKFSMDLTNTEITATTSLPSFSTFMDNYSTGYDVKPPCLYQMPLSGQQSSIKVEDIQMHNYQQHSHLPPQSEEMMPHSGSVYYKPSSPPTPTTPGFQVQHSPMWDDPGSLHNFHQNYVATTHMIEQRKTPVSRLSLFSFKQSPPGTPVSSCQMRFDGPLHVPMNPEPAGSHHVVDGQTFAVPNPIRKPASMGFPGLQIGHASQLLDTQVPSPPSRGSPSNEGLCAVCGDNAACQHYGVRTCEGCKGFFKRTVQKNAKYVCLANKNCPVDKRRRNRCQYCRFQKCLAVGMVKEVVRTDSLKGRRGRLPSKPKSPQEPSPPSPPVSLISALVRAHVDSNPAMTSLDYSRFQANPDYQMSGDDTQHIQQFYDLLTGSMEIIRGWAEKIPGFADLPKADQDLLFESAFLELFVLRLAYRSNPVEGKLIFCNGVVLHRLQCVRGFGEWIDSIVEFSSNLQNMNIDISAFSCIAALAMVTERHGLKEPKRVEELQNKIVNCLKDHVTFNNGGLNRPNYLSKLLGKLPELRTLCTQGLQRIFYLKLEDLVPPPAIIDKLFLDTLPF
Oxysterols receptor LXR-alpha (Homo sapiens), sequence (Q13133 whole entry, looked up, the tested form may be a part): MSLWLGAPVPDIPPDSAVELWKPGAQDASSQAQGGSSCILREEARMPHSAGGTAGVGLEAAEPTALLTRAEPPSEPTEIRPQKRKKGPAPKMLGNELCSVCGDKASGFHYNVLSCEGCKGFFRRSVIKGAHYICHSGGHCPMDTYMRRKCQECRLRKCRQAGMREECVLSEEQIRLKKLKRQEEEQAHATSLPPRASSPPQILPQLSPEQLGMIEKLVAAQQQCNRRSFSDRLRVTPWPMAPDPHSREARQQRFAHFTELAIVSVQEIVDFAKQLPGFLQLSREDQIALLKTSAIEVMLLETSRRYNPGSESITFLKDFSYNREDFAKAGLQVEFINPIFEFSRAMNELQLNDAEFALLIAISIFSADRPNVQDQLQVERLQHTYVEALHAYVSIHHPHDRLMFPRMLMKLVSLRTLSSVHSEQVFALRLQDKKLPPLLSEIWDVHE
Oxysterols receptor LXR-beta (Homo sapiens), sequence (P55055 whole entry, looked up, the tested form may be a part): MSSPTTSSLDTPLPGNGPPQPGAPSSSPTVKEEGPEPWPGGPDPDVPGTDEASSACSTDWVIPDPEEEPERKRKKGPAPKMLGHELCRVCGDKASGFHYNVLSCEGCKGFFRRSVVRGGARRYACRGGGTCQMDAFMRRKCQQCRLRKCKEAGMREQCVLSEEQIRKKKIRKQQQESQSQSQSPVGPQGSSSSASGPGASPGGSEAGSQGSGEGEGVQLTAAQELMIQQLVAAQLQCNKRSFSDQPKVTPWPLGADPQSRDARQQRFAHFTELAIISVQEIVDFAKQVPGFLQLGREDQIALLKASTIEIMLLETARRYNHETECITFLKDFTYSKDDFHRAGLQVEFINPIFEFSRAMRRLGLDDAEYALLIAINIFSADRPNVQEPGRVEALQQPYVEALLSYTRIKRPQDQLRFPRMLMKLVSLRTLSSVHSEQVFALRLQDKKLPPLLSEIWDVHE
Glucocorticoid receptor (Homo sapiens), sequence (P04150 whole entry, looked up, the tested form may be a part): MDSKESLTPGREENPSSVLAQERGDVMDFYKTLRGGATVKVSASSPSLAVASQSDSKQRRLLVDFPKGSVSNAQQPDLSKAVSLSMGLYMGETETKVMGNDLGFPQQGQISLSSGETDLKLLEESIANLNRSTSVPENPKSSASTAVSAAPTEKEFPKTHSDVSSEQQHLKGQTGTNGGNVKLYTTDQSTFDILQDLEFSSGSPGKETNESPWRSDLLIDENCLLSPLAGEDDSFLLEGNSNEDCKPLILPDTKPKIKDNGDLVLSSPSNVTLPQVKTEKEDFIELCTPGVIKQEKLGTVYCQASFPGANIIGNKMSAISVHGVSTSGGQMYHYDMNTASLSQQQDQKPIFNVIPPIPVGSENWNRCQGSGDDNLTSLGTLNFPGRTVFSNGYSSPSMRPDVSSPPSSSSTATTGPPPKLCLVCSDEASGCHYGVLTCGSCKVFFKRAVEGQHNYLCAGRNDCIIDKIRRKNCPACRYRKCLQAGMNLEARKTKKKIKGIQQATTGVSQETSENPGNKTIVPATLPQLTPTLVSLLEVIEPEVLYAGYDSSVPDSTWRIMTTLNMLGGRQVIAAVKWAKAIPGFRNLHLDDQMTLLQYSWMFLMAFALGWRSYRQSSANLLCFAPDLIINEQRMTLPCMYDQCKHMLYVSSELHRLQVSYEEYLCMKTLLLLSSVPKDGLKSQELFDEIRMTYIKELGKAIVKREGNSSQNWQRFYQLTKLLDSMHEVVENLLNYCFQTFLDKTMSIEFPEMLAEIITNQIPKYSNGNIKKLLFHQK

CCOC(=O)[C@]1(c2ccccc2)Oc2ccccc2[C@@H]1N
active: [5] 58.2 µM
inactive: [1] | [2] | [3] | [4]

C[C@]12C=CC3=C4CCC(=O)C=C4CC[C@H]3[C@@H]1CC[C@@H]2O
not listed: [5] | [10]
inactive: all other assays above

O=C(N[C@H](c1ccccc1)[C@@H]1CN2CCC1CC2)c1c(Cl)ccc(C(F)(F)F)c1Cl
inactive: [1] | [8] | [4]

CC(C)COC(=O)c1ccccc1C(=O)OCC(C)C
inactive: [1] | [8] | [9] | [3] | [4]

O=[N+]([O-])C(Br)(CO)CO
active: [7] 0.00914 µM | [5] 162 µM
not listed: [3] | [10]
inactive: all other assays above

OCCCl
inactive: [1] | [6] | [7] | [8] | [4] | [5]

Cc1cc(N=Nc2ccccc2C)ccc1N
not listed: [5] | [10]
inactive: all other assays above

CO[C@@H]1[C@H](OC(=O)NC(=O)CCl)CC[C@]2(CO2)[C@H]1[C@@]1(C)O[C@@H]1CC=C(C)C
inactive: [6] | [7] | [2] | [8] | [9] | [4]

CC(C)(OOC(C)(C)c1ccccc1)c1ccccc1
active: [5] 63 µM
not listed: [2] | [9] | [10]
inactive: all other assays above

CCCCCCCCn1sccc1=O
inactive: [1] | [2] | [8] | [9]
active: [4] 11.6 µM

CCC(C)c1ccc(O)cc1 (centres undefined)
not listed: [2] | [6] | [10]
inactive: all other assays above

CC(C)N(Cc1ccccc1)C(=O)C(C)(C)C
inactive: [1] | [3] | [4] | [5]

CN(C)c1ccc(C(=O)c2ccc(N(C)C)cc2)cc1
inactive: [1] | [6] | [2] | [9] | [4] | [5]

Nc1ccc(Cc2ccc(N)cc2)cc1
inactive: [1] | [6] | [8] | [9] | [4] | [5]

CN(C)[C@@H]1C(=O)C(C(N)=O)=C(O)[C@@]2(O)C(=O)C3=C(O)c4c(O)cccc4[C@@](C)(O)[C@H]3C[C@@H]12
inactive: [1] | [6] | [7] | [4] | [5]

Nc1ccc(Cl)cc1N
not listed: [2] | [10]
inactive: all other assays above

CN(C)C(=O)Nc1ccc(Cl)cc1
inactive: [1] | [7] | [8] | [9] | [4]

Nc1ccc([N+](=O)[O-])cc1
not listed: [10]
inactive: all other assays above

Clc1ccc(C(c2ccc(Cl)cc2)C(Cl)Cl)cc1
not listed: [2] | [6] | [10]
inactive: all other assays above

O=P(OCCCl)(OCCCl)OCCCl
inactive: [10] | [1] | [7] | [2] | [9] | [4]

CCNS(=O)(=O)C(F)(F)C(F)(F)C(F)(F)C(F)(F)C(F)(F)C(F)(F)C(F)(F)C(F)(F)F
inactive: [1] | [6] | [7] | [2] | [8] | [9] | [3] | [4]
active: [6] 42.3 µM and 39.2 µM | [4] 25.8 µM

N#CC(Br)Br
inactive: [1] | [6] | [7] | [8] | [9] | [4]

COP(=S)(OC)SCN1C(=O)c2ccccc2C1=O
inactive: [1] | [3] | [4]

ClCCOCCCl
inactive: [1] | [7] | [9] | [3] | [4] | [5]

CC(C)(O)c1cnn2c(-c3ccc(F)c(-c4c(F)cccc4C#N)c3)cnc2n1
inactive: [9] | [4]
active: [1] 14.5 µM | [5] 8.4 µM

CCC[CH2][Sn]([Cl])([CH2]CCC)[CH2]CCC
inactive: [1] | [7] | [2] | [8] | [4]
active: [3] 0.0336 µM

Cc1cccc(N)c1N
inactive: [1] | [6] | [8] | [9] | [3] | [4]

CNC(=O)Oc1cccc2c1OC(C)(C)C2
inactive: [6] | [7] | [2] | [9] | [3] | [4]

Clc1ccc(Cl)c(Cl)c1
inactive: [7] | [2] | [8] | [3] | [4]

OCCOCCO
inactive: [6] | [7] | [2] | [9] | [4]

c1ccc2c(c1)oc1ccccc12
inactive: [7] | [8] | [9] | [3] | [4] | [5]

O=Cc1ccco1
inactive: [6] | [2] | [3] | [4] | [5]

C=CCc1ccc2c(c1)OCO2
inactive: [6] | [2] | [8] | [9] | [3] | [4]

COc1cc(C=O)cc2c1[C@H](COC(N)=O)[C@]1(OC(C)=O)ON2C[C@H]2[C@@H]1N2C(C)=O
inactive: [6] | [2] | [8] | [9] | [5]
active: [4] 2.77 µM
